According to PubChem BioAssay (NCI):
About 83,000 compounds went through this panel and 20% of them were active in at least one assay; those are over-represented in the sample as a whole.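 Single-concentration screen, 48 h exposure, 96-well plates. Endpoint: percent growth. Below 10 = active.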 A number with no mark means an inactive call. Active and inactive are the calls of the source.

Experiments:
Test in all cases: NCI-60 one-dose screen, 48 h (100 = growth as untreated, 0 = no growth, -100 = all killed)
HCT-15 colon = settings: 10 µM unless noted
HT29 colon = settings: 10 µM unless noted
SNB-75 CNS = settings: 10 µM unless noted
SNB-19 CNS = settings: 10 µM unless noted
U251 CNS = settings: 10 µM unless noted
PC-3 prostate = settings: 10 µM unless noted
SK-MEL-5 melanoma = settings: 10 µM unless noted
UACC-62 melanoma = settings: 10 µM unless noted
LOX IMVI melanoma = settings: 10 µM
SK-MEL-28 melanoma = settings: 10 µM unless noted
SN12C renal = settings: 10 µM unless noted
UO-31 renal = settings: 10 µM unless noted
TK-10 renal = settings: 10 µM unless noted
ACHN renal = settings: 10 µM unless noted
CAKI-1 renal = settings: 10 µM unless noted
A498 renal = settings: 10 µM unless noted
CCRF-CEM leukemia = settings: 10 µM unless noted
MOLT-4 leukemia = settings: 10 µM unless noted
SK-MEL-2 melanoma = settings: 10 µM unless noted
EKVX NSCLC = settings: 10 µM unless noted

Row | Structure (SMILES) | growth (HCT-15 colon) | growth (HT29 colon) | growth (SNB-75 CNS) | growth (SNB-19 CNS) | growth (U251 CNS) | growth (PC-3 prostate) | growth (SK-MEL-5 melanoma) | growth (UACC-62 melanoma) | growth (LOX IMVI melanoma) | growth (SK-MEL-28 melanoma) | growth (SN12C renal) | growth (UO-31 renal) | growth (TK-10 renal) | growth (ACHN renal) | growth (CAKI-1 renal) | growth (A498 renal) | growth (CCRF-CEM leukemia) | growth (MOLT-4 leukemia) | growth (SK-MEL-2 melanoma) | growth (EKVX NSCLC)
1 | CN(C)c1ccc(/C=C/c2cc[n+](C)c(/C=C/c3ccc(N(C)C)cc3)c2)cc1 | 19.5% | -7.82% (active) | 22.3% | 27% | 15.3% | 3.98% (active) | -95.6% (active) | 12.3% | 12.3% | 20.6% | 13.5% | -11.4% (active) | 0.183% (active) | 14.6% | -4.63% (active) | -10.3% (active) | 6.95% (active) | -26.5% (active) | – | –
2 | O=[N+]([O-])C=C(c1ccccc1)c1ccccc1 | 42.7% | 91.7% | 59.4% | 85.5% | 80.1% | 76.5% | 88.3% | 56.9% | – | 90.4% | 81.1% | 60.9% | 84.8% | 85.4% | 57.1% | 124% | 68.6% | 70.9% | 95.5% | 71%
3 | COc1cc(/C=C2\SC(=S)N(/C=C/c3nc4ccccc4[nH]c3=O)C2=O)cc(OC)c1OC | 91.7% | 90.6% | 66.9% | 97.5% | 81.8% | 95.2% | – | 81.9% | 56.7% | 90.5% | 98.2% | 2.14% (active) | 70.1% | 82.4% | 87.2% | 60% | 91.7% | 91.2% | 81.1% | 84.6%
4 | Cc1ccc(/C=C2\CNC/C(=C\c3ccc(C)cc3)C2=O)cc1 | -33.8% (active) | -35.8% (active) | 29% | -52.6% (active) | -63.4% (active) | 6.55% (active) | -96.7% (active) | -89% (active) | -69.2% (active) | – | – | -81.2% (active) | 16.9% | -82.5% (active) | -44.1% (active) | – | -3.56% (active) | -11.4% (active) | 61% | -67.4% (active)
5 | CCCCCCCCCCCCCCCCSC(=NCC)NCC | -36% (active) | -61.4% (active) | 53.3% | 55.3% | 4.98% (active) | -42% (active) | -38% (active) | – | -91.1% (active) | 43% | 18.6% | -13.2% (active) | 50.7% | -21.6% (active) | -25.9% (active) | 67.4% | -48.9% (active) | -47.7% (active) | -21.6% (active) | –
6 | CN(C)c1ccc(/C=C/c2sc3ccc4ccccc4c3[n+]2C)cc1 | 0.902% (active) | -100% (active) | -95.6% (active) | -32.5% (active) | -51.2% (active) | -38% (active) | -100% (active) | – | -35.3% (active) | -56.6% (active) | -54.3% (active) | 15.9% | – | -49.3% (active) | -10.9% (active) | -20.8% (active) | -8.92% (active) | -26.7% (active) | – | -13.6% (active)
7 | CCOC(=O)C1(C)CCCC1N (centres undefined) | 108% | 116% | 86.3% | 93.6% | 110% | 104% | 98% | 91.6% | – | 109% | – | 83.7% | 98.7% | 106% | 87.6% | 106% | 103% | 103% | 113% | 108%
8 | CCCCCCCCCCCC1N=C(N)N=C(N)N1c1cccc(Br)c1 (centres undefined) | 71.5% | -81.8% (active) | -12.7% (active) | -93.6% (active) | -75.2% (active) | -55.2% (active) | 19.3% | 37.9% | 9.55% (active) | 70.4% | 8.08% (active) | 71.9% | -45% (active) | 25.3% | 80.5% | 76.1% | -15.1% (active) | -16.5% (active) | – | 43.2%
9 | CCCCCCCCCCCC1=NCCCN1CCCC | 91.7% | 86.1% | 102% | 101% | 100% | 89.1% | – | 96.7% | 77.1% | 103% | 98.4% | 84.3% | 108% | – | 111% | – | 87.4% | 92% | 107% | –
10 | CC(=O)c1ccc2c(c1)CCc1ccccc1-2 | 93.9% | 102% | 87.1% | 103% | 95.6% | 100% | – | 109% | 113% | 101% | 109% | 105% | 99.9% | 108% | 101% | 63.1% | 109% | 114% | 110% | –
11 | OC(Cc1cc(CC(O)(C(F)(F)F)C(F)(F)F)nc(CC(O)(C(F)(F)F)C(F)(F)F)c1)(C(F)(F)F)C(F)(F)F | 9.46% (active) | -12.1% (active) | -8.76% (active) | 16% | – | 4.38% (active) | -83.3% (active) | -10.6% (active) | 0.881% (active) | 26.5% | 4.86% (active) | 6.74% (active) | 22.1% | 0.867% (active) | 4.5% (active) | -18.8% (active) | 7.23% (active) | -8.17% (active) | -28.3% (active) | 16%
12 | OC(c1cc2ccc(C(F)(F)F)cc2c2cc(C(F)(F)F)ccc12)C1CCCCN1 (centres undefined) | -90.4% (active) | -100% (active) | -94.4% (active) | -80.6% (active) | – | -95.2% (active) | -95.4% (active) | -96.5% (active) | -100% (active) | -99.3% (active) | -90.8% (active) | -95.8% (active) | -89.5% (active) | -94.1% (active) | -93.8% (active) | -65.6% (active) | -68% (active) | -73.4% (active) | -83.1% (active) | -96.7% (active)
13 | O=[N+]([O-])c1ccc(Oc2ccccc2Cl)c([N+](=O)[O-])c1 | 77% | 90.2% | 83.2% | 95.7% | 88.4% | 97.1% | – | – | 44.2% | 103% | 90.4% | 81.9% | 98.7% | 100% | 82.7% | 84.7% | 57.8% | 22.7% | 88.6% | 104%
14 | Fc1ccc(NCCS)cc1 | 105% | 111% | 80.4% | 107% | 97.9% | – | – | 106% | 91.7% | 103% | 97.9% | 84.7% | 106% | 105% | 110% | 101% | 96.6% | 95.3% | 102% | 101%
15 | CC(=O)OC1CC2CCC1(C)C2(C)C (centres undefined) | 98.9% | 96% | 93.5% | 103% | 103% | – | 106% | 92.6% | 101% | 105% | 98.6% | 87.3% | 106% | 96.7% | 92.6% | 108% | -45% (active) | 112% | – | 102%
16 | NC(=S)Nc1ccc2c(c1)Cc1ccccc1-2 | 95.7% | 87.8% | 73.8% | 87.7% | 83.7% | 71% | – | 77.3% | 91.4% | 103% | 89.4% | 55.2% | 121% | 91.7% | 92.1% | 110% | 70.5% | 88.7% | 89.6% | 67.1%
17 | NCCCN(CCCN)CCCNCc1c2ccccc2c(CNCCCN(CCCN)CCCN)c2ccccc12 | 110% | 91.9% | 104% | 106% | 115% | – | 98.6% | – | 99.8% | 106% | 110% | 72.4% | 97.5% | 100% | – | 95.4% | 102% | 98.8% | 100% | 89.4%
18 | Oc1c(C(Nc2ccccc2)c2ccccc2)ccc2cccnc12 (centres undefined) | 29.4% | 44.5% | 70.8% | 46.8% | 25.7% | – | 19.7% | 31.4% | 31.6% | 53.3% | 54.6% | 36.9% | 49.4% | – | 29.1% | 78.7% | 17.7% | 21.2% | 48% | –
